Results on nine compounds are retold here after PubChem BioAssay.

Where “and” joins values, the source holds several entries; their conditions need not be identical. Equal entries are not always repeated. Inconclusive results are not listed. Calls of active or inactive are those of the source. Rule as the data show it, unless noted: active = inhibition above about 80%; inactive = the rest.

One may read the AC50 as the concentration giving half of the maximal activity seen. Usually inhibition stands for the relative decrease from the control value, in per cent. As a reminder, the viability is a read-out of living cells in per cent, often relative to untreated cells. The remaining activity is the signal under treatment as a percentage of the control signal.

Test [1] concerns the target ATP-dependent translocase ABCB1 (Homo sapiens) (UniProt P08183). The test can be described thus: P-glycoprotein substrate transport blockade – cell-based (AID 377; in the data active = fluorescence slope change above about 50%). Conditions: MDR1-expressing cells, fluorescent substrate accumulation slope; stronger effect = higher value; concentration not given here.
Test [2] can be described thus: viability loss in pontine glioma line – cell-based, SU-DIPG-XIII, MIPE5.0, CellTiter-Glo, qHTS, dose response (AID 1347064; cut-off not given, nearly all actives have AC50 up to about 23 µM;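 as to AC50: cells exposed to compound for 48 hours before the viability read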). The following applies: CellTiter-Glo ATP luminescence. For orientation: Cellular ATP, detected with luciferase, serves as a proxy for viable cell number.
The nature of test [3]: compounds altering HSF1 focus formation in cells – imaging, Selleck Cancer Library (AID 1347162; in the data active = plate-normalised HSF1 focus index below about 0.46). Conditions: human cells, HSF1 nuclear foci imaging, at 10 µM; SSMD: measured here: HSF1 foci SSMD mean; cell count: measured here: cell number; plate-normalised HSF1 focus index: stronger effect = lower value.
Test [4] in a line: viability loss in pontine glioma line – cell-based, SU-DIPG-IV, MIPE4.0, CellTiter-Glo, qHTS, dose response (AID 1347063; cut-off not given, nearly all actives have AC50 up to about 30 µM;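 also: compound exposure lasted 48 hours before the viability readout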). The following applies: CellTiter-Glo ATP luminescence.
A short description of test [5]: growth inhibition, single agents and combos, CRL2098, cell-based, BGB or cisplatin IC20 combos, synergistic combos for chromothripsis tumors (AID 1671454).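 Also: cells exposed for 96 h before readout; 0% = vehicle DMSO and 100% = killing by high DMSO.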 The following applies: CRL2098 osteosarcoma cells, drug combinations, stronger effect = higher value.
Test [6] can be described thus: growth inhibition, single agents and combos, HD-MB03, cell-based, BGB or cisplatin IC20 combos, synergistic combos for chromothripsis tumors (AID 1671455; in the data active = inhibition above about 83%;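 also: 0% = vehicle DMSO and 100% = high DMSO as cytotoxic control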). Conditions: HD-MB03 medulloblastoma cells, stronger effect = higher value.
Test [7] can be described thus: growth inhibition, single agents and combos, UWB1.289, cell-based, BGB or cisplatin combos, synergistic combos for chromothripsis tumors (AID 1671456).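 Also: cells exposed to compound for four days; 0% = vehicle DMSO and 100% = killing by high DMSO.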 The following applies: UWB1.289 ovarian carcinoma cells, stronger effect = higher value.
Test [8] can be described thus: growth inhibition, single agents and combos, LFS_MB_2R, cell-based, cisplatin combos, synergistic combos for chromothripsis tumors (AID 1671457).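 Also: cells exposed to compound for four days before readout.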 Conditions: LFS_MB_2R medulloblastoma cells, stronger effect = higher value.
Test [9] can be described thus: UWB1.289_BRCA1 ovarian cancer growth, cell-based, BGB or cisplatin combinations (AID 1671459). Conditions: UWB1.289 BRCA1 ovarian carcinoma, drug combinations, stronger effect = higher value.
Test [10] can be described thus: drug combination toxicity in non-malignant astrocytes – cell-based, BGB or cisplatin IC20 combos, cytotoxicity control for chromothriptic childhood tumor combination screen (AID 1671460).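 Also: cells exposed to compounds for 96 hours before viability readout; 0% = vehicle and 100% = killing control.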 The following applies: Human astrocytes, viability inhibition, drug combinations, at 0.5 µM, stronger effect = higher value.
Test [11] in a line: P. berghei load reduction in hepatocytes – cell-based, HepG2, luciferase luminescence, HepG2 viability, primary screen (AID 624349; in the data active = parasite load remaining mostly below about 12%, no sharp cut-off; inactive = mostly above about 10%;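 also: 100% = mean of DMSO negative control wells on the same plate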). The following applies: P. berghei liver stage in HepG2, luciferase luminescence, concentration not given here; parasite load remaining: stronger effect = lower value; viability: measured here: HepG2 viability without parasites.
Test [12] relates to Aerobactin synthetase IucA (Klebsiella pneumoniae). The test can be described thus: inhibition of K. pneumoniae IucA enzyme – biochemical, Tocris library, absorbance (AID 1345561; call rule not given here;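 also: 100% = enzyme without compound and 0% = no enzyme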). Conditions: purified IucA enzyme assay, absorbance (OD) read-out; stronger effect = lower value;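 tested at 8 µM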.
The nature of test [13]: chitosan synthesis blockers in C. neoformans – flow cytometry, Cibacron Brilliant Red staining (AID 1347148; call rule not given here;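 also: compound exposure lasted three days at 37 degrees C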). The following applies: Cryptococcus neoformans chitosan, stronger effect = lower value; at 99.1 µM unless noted. (In general: Flow cytometry measures light scatter and fluorescence of single cells or particles in a stream.)
The subject of test [14] is Neuropilin-2 / VEGF-C interaction (human). Briefly: small molecules blocking Neuropilin-2/VEGF-C interaction – biochemical, microplate binding format, z-score (AID 743281; call rule not given here). Conditions: microplate NRP2/VEGF-C binding assay; stronger effect = lower value.
Setting [15] is: measured here: combination with BGB at IC20, at 0.5 µM.
Where [16] appears, read: measured here: combination with cisplatin at IC20, at 0.5 µM.
[17] abbreviates: measured here: combo with BGB at IC20, at 0.5 µM.
The mark [18] stands for this setting: measured here: combo with cisplatin at IC20, at 0.5 µM.
Where [19] appears, read: measured here: inhibition with BGB combination, at 0.05 µM.
The mark [20] stands for this setting: measured here: inhibition with cisplatin combination, at 0.05 µM.
Setting [21] is: measured here: combination with cisplatin, at 0.5 µM.
[22] abbreviates: measured here: combination with cisplatin, at 5 µM.
Setting [23] is: BGB combination, concentration series, at 5 µM.
Where [24] appears, read: cisplatin combination, concentration series, at 5 µM.
[25] abbreviates: measured here: combo with BGB IC20.
Setting [26] is: measured here: combo with cisplatin IC20.

Sequence of ATP-dependent translocase ABCB1 (Homo sapiens) (P08183 whole entry, looked up): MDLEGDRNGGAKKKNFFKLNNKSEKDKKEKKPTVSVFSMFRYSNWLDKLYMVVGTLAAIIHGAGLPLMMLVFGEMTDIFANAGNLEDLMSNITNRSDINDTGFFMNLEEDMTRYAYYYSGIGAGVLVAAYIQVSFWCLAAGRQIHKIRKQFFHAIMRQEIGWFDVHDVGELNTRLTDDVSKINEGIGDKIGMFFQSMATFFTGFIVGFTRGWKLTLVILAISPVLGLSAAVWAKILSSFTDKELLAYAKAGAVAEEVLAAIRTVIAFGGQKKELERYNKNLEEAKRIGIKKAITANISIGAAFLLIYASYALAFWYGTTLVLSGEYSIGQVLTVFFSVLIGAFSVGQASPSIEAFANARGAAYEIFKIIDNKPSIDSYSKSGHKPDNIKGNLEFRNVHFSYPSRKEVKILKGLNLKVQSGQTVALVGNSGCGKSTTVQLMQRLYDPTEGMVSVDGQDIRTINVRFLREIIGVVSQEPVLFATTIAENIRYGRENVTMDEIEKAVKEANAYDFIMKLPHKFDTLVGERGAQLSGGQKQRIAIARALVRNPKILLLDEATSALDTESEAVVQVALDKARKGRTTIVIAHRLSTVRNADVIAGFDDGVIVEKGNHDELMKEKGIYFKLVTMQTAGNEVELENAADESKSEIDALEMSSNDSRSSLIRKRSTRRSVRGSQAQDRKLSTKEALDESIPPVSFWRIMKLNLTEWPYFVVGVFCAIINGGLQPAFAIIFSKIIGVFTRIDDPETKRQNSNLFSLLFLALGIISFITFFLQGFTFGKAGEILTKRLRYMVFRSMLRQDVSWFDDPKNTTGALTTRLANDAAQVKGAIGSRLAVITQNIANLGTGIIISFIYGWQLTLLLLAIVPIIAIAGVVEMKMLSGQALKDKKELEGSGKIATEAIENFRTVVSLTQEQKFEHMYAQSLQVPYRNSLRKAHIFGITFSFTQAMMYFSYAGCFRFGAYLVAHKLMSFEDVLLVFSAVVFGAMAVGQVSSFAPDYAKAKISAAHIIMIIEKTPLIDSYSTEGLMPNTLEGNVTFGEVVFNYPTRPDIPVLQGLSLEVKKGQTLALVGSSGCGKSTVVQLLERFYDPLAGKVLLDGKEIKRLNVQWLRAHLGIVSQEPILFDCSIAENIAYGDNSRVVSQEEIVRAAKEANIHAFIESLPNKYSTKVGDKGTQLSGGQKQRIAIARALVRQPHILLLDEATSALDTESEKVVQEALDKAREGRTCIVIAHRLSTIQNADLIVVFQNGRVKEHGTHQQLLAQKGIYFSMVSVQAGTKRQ

For the compound `CC(C)C(=O)Nc1ccc([N+](=O)[O-])c(C(F)(F)F)c1`, in test [1], the fluorescence slope change is 60.9% (active). Besides, the compound was classed as inactive in test [2]. Moreover, in [3], the SSMD was 1.17, the cell count amounted to 6660 and the plate-normalised HSF1 focus index is 1.06 (inactive).
As for `O=C1c2c(O)ccc(O)c2C(=O)c2c(NCCNCCO)ccc(NCCNCCO)c21`, the AC50 in [4] is 6.62 µM (active); in test [2] it was 10.5 µM (active). Moreover, in test [3], the SSMD is -1.6. The compound further had a cell count in test [3] of 7320. The plate-normalised HSF1 focus index in [3] is 0.898 (inactive). Besides, the inhibition in test [5] (at 0.5 µM) was 7.34% (inactive); in test [5] (setting [15]), 20.4%; in test [5] (setting [16]), -13.9%; in [6] (at 0.5 µM), 88% (active); in test [6] (setting [17]), 86.5%; in [6] (setting [18]), 84.8%. The inhibition is 64.9% (inactive) in test [7] (at 0.5 µM); -29.8% in [7] (setting [19]); -25.8% in [7] (setting [20]); -5.4% (inactive) in [8] (at 0.5 µM); 20.8% in test [8] (setting [21]); 92.5% in test [8] (setting [22]). Besides, the inhibition in test [9] (setting [23]) is 105%; in test [9] (at 0.5 µM) it was 63.4% (inactive); in [9] (setting [24]) it was 104%; in test [10] it was 68.8% (inactive); in test [10] (setting [25]) it was 69.1%; in test [10] (setting [26]), 56.7%.
Take `O=c1[nH]cnc2[nH]ncc12`: in test [11], the parasite load remaining is 54% (inactive) and 101% (inactive) and 124% (inactive); the viability was 90.8% and 70.7% and 94.2%. Further, the compound was classed as inactive in [4]. The call in [2] was inactive.
As to `CCCc1cc(=O)[nH]c(=S)[nH]1`, the fluorescence slope change in test [1] was -6.8% (inactive). Moreover, the result in test [4] and in test [2] was inactive.
For `O=C(O)CCCc1ccccc1`, the parasite load remaining in test [11] was 61.6% (inactive) and 72.5% (inactive). Moreover, the viability in [11] was 96.6% and 102%. Besides, the remaining activity in test [12] was 106% (inactive). In addition, in [3], the SSMD stood at 2.46. In test [3], the cell count worked out at 7000. Further, in [3], the plate-normalised HSF1 focus index is 1.14 (inactive). The inhibition was -56.1% (inactive) in test [5] (at 0.5 µM); -54.3% in test [5] (setting [15]); -68.3% in test [5] (setting [16]); -7.96% (inactive) in test [6] (at 0.5 µM); -7.07% in test [6] (setting [17]); -7.42% in test [6] (setting [18]). Besides, the inhibition was -4.79% (inactive) in test [7] (at 0.5 µM); -17.3% in test [7] (setting [19]); -13.9% in [7] (setting [20]); -17.8% (inactive) in test [8] (at 0.5 µM); -17.8% in test [8] (setting [21]); -56.2% in [8] (setting [22]). The inhibition in [9] (setting [23]) is 3.17%; in test [9] (at 0.5 µM), -1.28% (inactive); in test [9] (setting [24]), 25.2%; in test [10] it was 2.17% (inactive); in [10] (setting [25]), -14.8%; in test [10] (setting [26]), -0.734%.
Consider `COc1ccc(Cl)cc1C(=O)NCCc1ccc(S(=O)(=O)NC(=O)NC2CCCCC2)cc1`, for which the fluorescence slope change in test [1] is 105% (active). Besides, the remaining activity in test [12] is 104% (inactive). Also, in [13], the fold fluorescence was 3.32 [at 101.2 µM] (inactive).
Turning to `NNCCc1ccccc1`, in test [1], the fluorescence slope change is 67.1% (active). Also, the z-score in test [14] is -0.0568 (inactive). Besides, the AC50 in [4] was 13.2 µM (active). For the same compound, in test [2], the outcome was inactive.
Regarding `O=C(C1CCCCC1)N1CC(=O)N2CCc3ccccc3C2C1` (stereo not given), the outcome in [4] and in test [2] was inactive.
As to `CC12CC3CC(C)(C1)CC(N)(C3)C2`, in test [14], the outcome was inactive. Besides, in [12], the remaining activity was 87.5% (inactive).
